Screens as filed in PubChem BioAssay.
ANO1 activ: activates or potentiates the mouse TMEM16A chloride channel; Q8BHY3; HEK293 TMEM16A/YFP-H148Q/I152L, iodide quench fluorescence; stronger effect = lower value; B-score at 10 µM; 340,000 tested, 0.3% active;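 active means fluorescence-ratio B-score plate-corrected deviation score at least 3 library SD below zero, with starting fluorescence score within 5 deviations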;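 further: channel opened by trigger with iodide after compound preincubation; score built on the fluorescence ratio of max minus min over baseline; more negative score means more quench and so TMEM16A activation or potentiation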
Rce1 inhib: blocks yeast Ras-converting enzyme | Q03530 | yeast membranes, quenched prenylated peptide cleavage fluorescence | calls only | 290,000 tested, 0.27% active | AID 2563;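 active means fall in fluorescence gain of 50% or more versus controls, with final raw signal at or below 3038400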;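 further: plate controls were neutral control wells for no effect and wells lacking membranes for full effect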
TMEM16A inh: blocks the mouse calcium-activated chloride channel TMEM16A. Q8BHY3. HEK293 TMEM16A/YFP iodide influx fluorescence, ionomycin. normalized B-score (activity score, 25-100; higher = stronger inhibition) at 10 µM. 310,000 tested, 1.2% active;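 active means ratio plate-corrected score three or more library SD toward inhibition, starting fluorescence score within five deviations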;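 further: score derived from kinetic fluorescence span divided by baseline fluorescence per well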
CHT inh: inhibitors of human choline transporter CHT; CHT-expressing cells, membrane potential dye, choline response; stronger effect = lower value; B-score at 10 µM; 310,000 tested, 0.86% active; AID 488975;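 active means B-score over 3 SD under the library average, and starting fluorescence ratio not unusually high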;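 further: choline stimulus applied at its EC90 after an EC20 pre-addition; B-score computed on integrated fluorescence ratio after choline addition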
Target sequence (Q9GZV3 whole entry, looked up): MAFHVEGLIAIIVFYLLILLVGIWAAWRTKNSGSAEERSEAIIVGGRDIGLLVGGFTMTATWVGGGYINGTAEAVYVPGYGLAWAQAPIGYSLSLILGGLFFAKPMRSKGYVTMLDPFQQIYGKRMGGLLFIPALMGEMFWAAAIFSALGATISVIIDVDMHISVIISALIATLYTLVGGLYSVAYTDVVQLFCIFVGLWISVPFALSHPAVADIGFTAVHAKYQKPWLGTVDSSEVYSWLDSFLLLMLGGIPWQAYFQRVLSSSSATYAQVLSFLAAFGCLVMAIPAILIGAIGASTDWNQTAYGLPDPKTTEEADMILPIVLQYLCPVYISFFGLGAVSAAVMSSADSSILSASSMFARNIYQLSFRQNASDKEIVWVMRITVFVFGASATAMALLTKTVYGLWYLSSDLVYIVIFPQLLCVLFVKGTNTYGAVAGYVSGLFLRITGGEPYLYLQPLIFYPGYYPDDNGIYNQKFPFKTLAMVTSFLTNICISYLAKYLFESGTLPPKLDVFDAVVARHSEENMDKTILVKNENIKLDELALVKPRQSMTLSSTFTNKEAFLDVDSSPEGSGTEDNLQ
CHT allo act: allosterically activates the human high affinity choline transporter | Q9GZV3 | CHT-expressing cells, membrane potential dye, choline EC20; stronger effect = higher value; LV-AA mutant CHT in HEK293 cells | B-score at 10 µM | 310,000 tested, 0.49% active | AID 488977;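 active means initial fluorescence not abnormally high and integrated response B-score, plate-corrected, over 3 SD above library mean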
Kir21 inh: Kir2.1 (mouse) channel inhibition; P35561; B-score at 10 µM; HEK293-Kir2.1, FluxOR thallium flux fluorescence; stronger effect = lower value; 310,000 tested, 0.85% active;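 active means fluorescence ratio B-score at or below minus 3 SD of library scores, with starting-brightness B-score within 2 SD, cut at about -4.2 in these data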;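 further: channel flux triggered by added potassium and thallium sulfate stimulus; B-score of peak minus minimum fluorescence over baseline after thallium stimulus; more negative B-score means stronger Kir2.1 block with less thallium influx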
An asterisk follows results filed as active; i = inactive; . = no result shown; + = active, no number. In the library only some 3.2% were active in any assay of this set; here they are far more common.

SMILES	ANO1 activ	Rce1 inhib	TMEM16A inh	CHT inh	CHT allo act	Kir21 inh
O=C(COC(=O)Cc1cccc(C(F)(F)F)c1)NC(=O)NC1CCCC1	i	.	.	.	.	.
CCOC(=O)C(CSCc1ccccc1)NC(=O)OC(C)(C)C (stereo not drawn)	i	i	i	i	i	-4.3*
CC(C)C(=O)NC(Nc1ccccc1F)C(Cl)(Cl)Cl (stereo not drawn)	i	i	i	i	i	-4.5*
COc1ccc(CNCC(O)(c2ccccc2)c2ccc(Cl)cc2)cc1 (stereo not drawn)	i	i	i	i	i	-5.9*
COc1ccc(NC(C)=O)cc1S(=O)(=O)NC(C)c1ccc(-n2ccnc2)cc1 (stereo not drawn)	i	.	.	.	.	.
NC(=O)c1ccc(SCC(=O)OCC(=O)NCc2cccs2)c([N+](=O)[O-])c1	i	.	.	.	.	.
CCCCCCn1c(N2CCCC2)nc2c1c(=O)n(C)c(=O)n2C	i	i	i	i	i	-0.02
NCCOc1ccc(C23CC4CC(CC(C4)C2)C3)cc1	i	i	i	i	i	-4.7*
COc1ccc(OC(C)C(=O)N2CCCc3ccccc32)cc1 (stereo not drawn)	i	i	i	i	i	-4.8*
O=C(CCN1C(=O)[C@@H]2Cc3ccccc3CN2C1=O)N[C@H](C(=O)O)c1ccccc1	i	i	i	i	i	0.54
CC(C)(c1ccccc1)c1ccc(OCC(O)CNC2CCN(Cc3ccccc3)CC2)cc1 (stereo not drawn)	i	i	100*	i	i	-4.9*
Cc1ccc(CSCCNS(=O)(=O)c2ccc([N+](=O)[O-])cc2)cc1	i	i	i	i	i	-4.4*
COC(=O)Cc1c(C)c2ccc(OCc3nn[nH]n3)c(C)c2oc1=O	i	+	i	i	i	0.56
c1ccc(Cn2ncc3c(N4CCOCC4)ncnc32)cc1	i	i	i	i	i	0.07
C=C(C)COC(=O)c1ccccc1C(=O)OCC1(C)CO1 (stereo not drawn)	i	.	.	.	.	.
CC(Oc1ccc(Cl)cc1)C(=O)N1CCN(C(=O)c2ccco2)CC1 (stereo not drawn)	i	.	.	.	.	.
CC(C)N(Cc1ccccc1)C(=S)NCc1ccccc1	i	i	i	i	i	-4.2*
CCCc1ccc(OCC(=O)NNC(=O)c2cccnc2)cc1	i	i	i	i	i	2.7
CC(Oc1cccc(Cl)c1)C(=O)NCCCCc1ccccc1 (stereo not drawn)	i	i	i	i	i	-5.5*
COc1cc(OC)cc(C(=O)NCC2CCCN(C(=O)c3oc(C)cc3C)C2)c1 (stereo not drawn)	i	i	i	i	i	-0.06
CC(Oc1ccc(Cl)cc1)c1ccc(C#N)c(=O)[nH]1 (stereo not drawn)	i	i	i	i	i	3.3
Cc1ccc(S(=O)(=O)Nc2ccccc2C(O)c2ccccc2)cc1 (stereo not drawn)	i	i	i	i	i	-5*
O=C(N/C(=C/c1cccs1)c1nc2ccccc2[nH]1)c1ccccc1	i	i	i	i	i	0.51
Cc1ccc(S(=O)(=O)c2cn(C)c3cc(N4CCOCC4)c(F)cc3c2=O)cc1	i	+	i	i	i	2.4
CCOC(=O)c1cnc2ccc(Cl)cc2c1N1CCN(C)CC1	i	i	i	i	i	0.19
CS/C(=N\S(=O)(=O)c1cccs1)NC(=O)CSc1nc2ccccc2s1	i	.	100*	i	i	0.87
Nc1sc2c(c1C(=O)NC1CC1)CCCC2	i	.	.	.	.	.
CC1=CC(C)(C)N2C(=O)C3(NCCc4c3[nH]c3ccccc43)c3cc(C)cc1c32 (stereo not drawn)	i	i	i	i	i	-0.32
COc1cccc(/C=N/Nc2snc(SC)c2C#N)c1O	i	i	100*	i	i	-0.9
CCOC(=O)C(C(=O)NCc1ccc(F)cc1)c1ncc(C(F)(F)F)cc1Cl (stereo not drawn)	i	i	i	i	i	.
